According to PubChem BioAssay:
Active and inactive are the calls of the source. Unless noted, the rule behind the calls is not given here.

Key:
[1] = HepG2 liver cancer cell viability effects, profiling panel, resazurin fluorescence, 24 h, PK04 Diversity Set (AID 1172); conditions: higher = more signal
[2] = basal S. cerevisiae growth modulation, no modifier, primary screen, OD600, strain BY4716, 24 h, basal condition (AID 1173); conditions: OD600, 24 h, higher = more signal, called active from +8 up or from −8 down
[3] = MM1S myeloma cell viability, profiling panel, resazurin fluorescence, basal, 24 h, PK04 Diversity Set (AID 1174); conditions: higher = more signal, called active from +8 up or from −8 down;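 note: MM1S multiple myeloma cell line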
[4] = target: Dihydroorotate dehydrogenase (quinone), mitochondrial (Plasmodium falciparum (isolate 3D7)) (UniProt Q08210); test: PfDHODH enzyme inhibitors, primary screen, biochemical, C-terminal His tag, absorbance 600 nm (AID 1175); conditions: DCIP absorbance 600 nm, higher = more signal, called active from +8 up or from −8 down;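 note: recombinant parasite enzyme with a five histidine tag at its C terminus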
Chain of Dihydroorotate dehydrogenase (quinone), mitochondrial (Plasmodium falciparum (isolate 3D7)) (Q08210 whole entry, looked up): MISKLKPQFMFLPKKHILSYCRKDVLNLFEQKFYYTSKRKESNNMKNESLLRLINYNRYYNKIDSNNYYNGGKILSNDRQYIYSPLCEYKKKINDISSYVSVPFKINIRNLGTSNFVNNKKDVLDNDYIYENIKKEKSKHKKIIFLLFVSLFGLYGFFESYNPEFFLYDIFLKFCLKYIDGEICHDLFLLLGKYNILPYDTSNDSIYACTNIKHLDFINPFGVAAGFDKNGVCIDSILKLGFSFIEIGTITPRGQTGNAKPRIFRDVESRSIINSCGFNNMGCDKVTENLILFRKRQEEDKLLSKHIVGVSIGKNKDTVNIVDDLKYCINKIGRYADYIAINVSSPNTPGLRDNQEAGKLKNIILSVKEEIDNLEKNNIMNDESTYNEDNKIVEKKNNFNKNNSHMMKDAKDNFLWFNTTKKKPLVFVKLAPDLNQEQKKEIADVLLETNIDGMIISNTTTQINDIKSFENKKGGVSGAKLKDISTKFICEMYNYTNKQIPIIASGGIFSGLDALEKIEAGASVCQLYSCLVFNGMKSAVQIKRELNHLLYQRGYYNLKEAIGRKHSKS

[5] = P. aeruginosa biofilm formation inhibitors, primary screen, strain PAO1, LB-PBS medium, absorbance 600 nm (AID 1176); conditions: P. aeruginosa PAO1 growth/biofilm, A600, 12 h; higher = more signal
[6] = S. cerevisiae RM11-1a growth modifiers, primary screen, strain RM11-1a, OD600, basal, 24 h (AID 1177); conditions: OD600, 24 h, higher = more signal, called active from +8 up or from −8 down;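 note: cultures grown under basal conditions with no added stressor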
[7] = E. coli acrAB mutant growth effects, primary screen, E. coli filamentation inducers, strain DRC39, OD650, 24 h (AID 1178); conditions: higher = more signal, called active from +8 up or from −8 down;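 note: growth measured as culture turbidity by optical density at 650 nm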
[8] = E. coli acrAB mutant growth effects, primary screen, E. coli filamentation inducers, strain DRC39, OD650, 48 h (AID 1179);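 note: screen aims at cell division blockers that make cells filament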; conditions: E. coli DRC39 delta-acrAB growth, higher = more signal, called active from +8 up or from −8 down
[9] = RPMI8226 myeloma cell viability, profiling panel, resazurin fluorescence, basal, 24 h, PK04 Diversity Set (AID 1180); conditions: higher = more signal;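 note: RPMI8826 multiple myeloma cell line at 5000 cells per well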
[10] = target: E3 ubiquitin-protein ligase XIAP (Homo sapiens) (UniProt P98170); test: XIAP binders, primary screen, biophysical, small-molecule microarray, fluorescence 635 nm (AID 1181); conditions: small-molecule microarray binding, higher = more signal;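 note: score merges 667 nm emission and signal to noise over triplicate slides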
Chain of E3 ubiquitin-protein ligase XIAP (Homo sapiens) (P98170 whole entry, looked up): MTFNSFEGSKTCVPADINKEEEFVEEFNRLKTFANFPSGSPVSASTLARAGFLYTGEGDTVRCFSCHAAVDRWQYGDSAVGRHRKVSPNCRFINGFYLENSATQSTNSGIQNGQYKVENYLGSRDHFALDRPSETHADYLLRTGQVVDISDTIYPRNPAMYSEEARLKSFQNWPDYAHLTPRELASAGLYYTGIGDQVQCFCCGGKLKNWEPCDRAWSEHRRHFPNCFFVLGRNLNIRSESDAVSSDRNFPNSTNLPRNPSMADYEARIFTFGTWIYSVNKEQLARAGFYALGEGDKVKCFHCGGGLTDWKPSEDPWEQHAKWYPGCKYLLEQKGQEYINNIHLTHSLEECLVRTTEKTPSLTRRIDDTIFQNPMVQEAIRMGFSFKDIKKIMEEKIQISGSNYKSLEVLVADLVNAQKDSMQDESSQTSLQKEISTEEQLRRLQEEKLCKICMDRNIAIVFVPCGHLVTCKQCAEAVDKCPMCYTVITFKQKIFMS

[11] = tested on: XIP peptide (Xip251-270) binding; test: small-molecule binders of XIP peptide, primary screen, biochemical, small-molecule microarray, fluorescence 635/667 nm, 0.1 µg/mL protein (AID 1182); conditions: fluorescent protein binding, 635 nm, higher = more signal, called active from +8 up or from −8 down
XIP peptide (Xip251-270) = test: small-molecule binders of XIP peptide, primary screen, biochemical, small-molecule microarray, fluorescence 635/667 nm, 0.5 µg/mL protein (AID 1183); conditions: small-molecule microarray binding, fluorescence 635 nm; higher = more signal
[12] = Plasmodium falciparum growth inhibition, primary screen, strain 3D7, DAPI fluorescence, 100 nL (AID 1184);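 note: parasites grown inside human red blood cells in medium with human serum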; conditions: P. falciparum 3D7 growth, 3 d, higher = more signal
[13] = target: Homeobox protein Hox-A13 (Mus musculus) (UniProt Q62424); test: inhibitors of HoxA13-DNA binding, primary screen, biochemical, fluorescence polarization, labeled oligonucleotide (AID 1185); conditions: 15 min, higher = more signal, called active from +8 up or from −8 down
Chain of Homeobox protein Hox-A13 (Mus musculus) (Q62424 whole entry, looked up): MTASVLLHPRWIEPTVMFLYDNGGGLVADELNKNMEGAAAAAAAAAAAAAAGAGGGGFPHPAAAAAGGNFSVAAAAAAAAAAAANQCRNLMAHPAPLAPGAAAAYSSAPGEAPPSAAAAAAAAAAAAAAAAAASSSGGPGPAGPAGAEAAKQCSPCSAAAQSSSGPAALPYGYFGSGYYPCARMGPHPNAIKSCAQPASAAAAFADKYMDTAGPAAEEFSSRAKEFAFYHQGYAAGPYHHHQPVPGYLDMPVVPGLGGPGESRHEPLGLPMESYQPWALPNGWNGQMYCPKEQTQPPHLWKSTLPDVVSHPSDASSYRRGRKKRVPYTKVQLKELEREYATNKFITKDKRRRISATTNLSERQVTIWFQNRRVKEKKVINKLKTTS

[14] = inhibitors of hydroxyurea-induced Chk1 phosphorylation, primary screen, imaging, HeLa, phospho-Chk1 antibody, percent positive cells (AID 1186); conditions: hydroxyurea-induced phospho-Chk1 immunofluorescence imaging, higher = more signal
[15] = inhibitors of hydroxyurea-induced Chk1 phosphorylation, primary screen, imaging, HeLa, phospho-Chk1 nuclear intensity (AID 1187); conditions: hydroxyurea-induced phospho-Chk1 immunofluorescence imaging, higher = more signal

SMILES	z-score [1]	z-score [2]	z-score [3]	composite z-score [4]	z-score [5]	z-score [6]	z-score [7]	z-score [8]	z-score [9]	composite z-score [10]	composite z-score [11]	composite z-score (XIP peptide (Xip251-270))	z-score [12]	z-score [13]	z-score [14]	z-score [15]
CN(C)CCCC[C@@H]1NC(=O)[C@@H]2C[C@H](C(=O)NCCCCCN)[C@H](c3cccc(OCCO)c3)N2C1=O	0.881	-0.985 (inactive)	1.49 (inactive)	-0.417 (inactive)	0.531 (inactive)	-2.59 (inactive)	2.01 (inactive)	2.02 (inactive)	0.819	-0.184	1.14 (inactive)	0.898	-0.0568	-1.29 (inactive)	-0.523 (inactive)	0.0431 (inactive)
COC(=O)C1(Cc2ccccc2)C=C2C(=C(C)C(=O)C2C)CN1 (centres undefined)	-0.896	1.1 (inactive)	-0.86 (inactive)	-1.98 (inactive)	0.452 (inactive)	-0.527 (inactive)	0.858 (inactive)	1.2 (inactive)	-0.625	-0.168	-0.217 (inactive)	0.943	0.235	-5.82 (inactive)	0.0869 (inactive)	0.244 (inactive)
CCOC(=O)c1cn(C[C@H](Cc2ccccc2)NC(=O)N[C@H](CO)CCc2oc(C(C)=O)c(C(=O)OC)c2C(=O)OC)nn1	-0.756	-2.76 (inactive)	0.225 (inactive)	-3.55 (inactive)	-0.227 (inactive)	-0.669 (inactive)	-0.124 (inactive)	-0.356 (inactive)	-0.458	-0.0835	0.534 (inactive)	0.635	-1.63	-2.67 (inactive)	-0.107 (inactive)	0.432 (inactive)
CC1CC/C=C\[C@H]2OC34C=CCN(Cc5ccccc5)C(=O)[C@H]3N(CCCCCCO)C(=O)[C@@H]4C2C(=O)O1 (some centres undefined)	0.279	-0.885 (inactive)	0.507 (inactive)	0.285 (inactive)	-1.06 (inactive)	-0.38 (inactive)	0.608 (inactive)	1.01 (inactive)	1.15	-0.0741	1.32 (inactive)	-0.367	-0.147	-5.85 (inactive)	0.0339 (inactive)	0.0311 (inactive)
CN(C)CCCNC(=O)[C@@]1(C)c2ccccc2C(=O)N(Cc2ccc(OC(F)(F)F)cc2)[C@H]1c1ccc(CO)cc1	-0.732	-1.69 (inactive)	-1.18 (inactive)	-0.397 (inactive)	0.236 (inactive)	-0.164 (inactive)	0.967 (inactive)	-1.26 (inactive)	0.415	-0.156	0.784 (inactive)	0.778	-1.94	-1.98 (inactive)	0.395 (inactive)	0.0436 (inactive)
CCOC(=O)C1=CC[C@@H](c2ccc(OC)cc2)N(S(=O)(=O)c2ccc(C)cc2)[C@H]1c1ccc(C)cc1	0.164	1.31 (inactive)	-0.616 (inactive)	-0.329 (inactive)	-0.0601 (inactive)	-0.187 (inactive)	-0.346 (inactive)	-0.148 (inactive)	-0.652	0.126	0.3 (inactive)	0.44	0.869	-0.57 (inactive)	-0.0113 (inactive)	-0.5 (inactive)
CCCC=C(CCC)[C@@H](NC(=O)OCC(C)C)c1ccc(C(=O)OC)cc1	1.78	0.463 (inactive)	0.287 (inactive)	-0.456 (inactive)	0.523 (inactive)	-0.578 (inactive)	0.386 (inactive)	-0.0328 (inactive)	0.754	0.0651	0.402 (inactive)	0.279	-0.102	-1.31 (inactive)	-0.468 (inactive)	-0.598 (inactive)
Cc1ccc(S[C@]2(C(=O)NCc3ccccc3)CC(=O)N(Cc3ccccc3C(F)(F)F)[C@@H]2c2ccc(CO)cc2)cc1	-0.704	-0.359 (inactive)	0.103 (inactive)	-1.27 (inactive)	0.416 (inactive)	-1.38 (inactive)	0.57 (inactive)	1.46 (inactive)	-0.307	0.109	0.903 (inactive)	0.599	0.78	0.0133 (inactive)	-0.51 (inactive)	-0.393 (inactive)
O=C(NCC(O)CO)C1N=C(c2ccc(OCCCO)cc2)N(c2ccccc2)O1 (centres undefined)	-0.664	-0.732 (inactive)	-0.783 (inactive)	-0.568 (inactive)	-1.41 (inactive)	-0.406 (inactive)	0.015 (inactive)	-0.003 (inactive)	-1	-0.142	0.654 (inactive)	0.801	-0.284	-2.55 (inactive)	-0.195 (inactive)	-0.257 (inactive)
